Consider 25 sequences from article PMC5700166.

Common to all, as to test: protein-binding microarray (PBM); PBM: ~300 nM protein, 6 mM HEPES pH 7.8, 80 mM KCl, 0.5 mM EDTA, 0.5 mM EGTA, 6% glycerol, 35 ng/ul poly-dIdC, 1% milk, 1 h, room temperature; Ap Aiptasia and Nv Nematostella (sea anemones) / Co Capsaspora / Aq Amphimedon (sponge) / Dm Drosophila / Hu human; RHD is the Rel homology domain; high values mean tight binding
What all share (settings): dsDNA, one strand shown

The target in assay [1] is T1, GST-Ap-NF-kB RHD (Exaiptasia pallida (Aiptasia), UniProt A0A913YAJ5 2-422).
T1 sequence: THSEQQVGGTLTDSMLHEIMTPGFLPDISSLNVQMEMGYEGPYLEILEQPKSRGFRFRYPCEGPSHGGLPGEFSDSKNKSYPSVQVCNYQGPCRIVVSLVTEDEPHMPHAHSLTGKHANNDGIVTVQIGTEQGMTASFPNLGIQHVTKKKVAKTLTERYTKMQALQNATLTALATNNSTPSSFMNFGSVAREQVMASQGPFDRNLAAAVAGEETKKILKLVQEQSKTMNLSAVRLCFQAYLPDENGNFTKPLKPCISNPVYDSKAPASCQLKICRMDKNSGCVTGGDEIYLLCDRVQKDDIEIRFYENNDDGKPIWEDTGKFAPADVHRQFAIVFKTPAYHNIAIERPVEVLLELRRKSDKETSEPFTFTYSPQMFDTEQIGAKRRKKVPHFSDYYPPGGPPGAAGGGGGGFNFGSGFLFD

Assay [2] concerns the target T2, GST-Nv-NF-kB (Cys allele) (Nematostella vectensis, UniProt E5G601 2-411).
T2 sequence: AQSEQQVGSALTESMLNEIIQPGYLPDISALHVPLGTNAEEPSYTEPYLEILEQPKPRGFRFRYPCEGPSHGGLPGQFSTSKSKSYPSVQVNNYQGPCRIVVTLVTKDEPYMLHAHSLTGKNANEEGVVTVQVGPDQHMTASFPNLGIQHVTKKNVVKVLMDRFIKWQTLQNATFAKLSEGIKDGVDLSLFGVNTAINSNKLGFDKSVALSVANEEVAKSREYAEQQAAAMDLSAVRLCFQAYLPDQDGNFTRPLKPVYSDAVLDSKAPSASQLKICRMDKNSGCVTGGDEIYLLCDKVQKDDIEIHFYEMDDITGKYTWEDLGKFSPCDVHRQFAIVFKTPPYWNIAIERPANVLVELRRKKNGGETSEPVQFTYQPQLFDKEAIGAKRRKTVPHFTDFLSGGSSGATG

Assay [3] addresses T3, GST-Co-NF-kB (Capsaspora owczarzaki, UniProt F1ARL5 200-546).
T3 sequence: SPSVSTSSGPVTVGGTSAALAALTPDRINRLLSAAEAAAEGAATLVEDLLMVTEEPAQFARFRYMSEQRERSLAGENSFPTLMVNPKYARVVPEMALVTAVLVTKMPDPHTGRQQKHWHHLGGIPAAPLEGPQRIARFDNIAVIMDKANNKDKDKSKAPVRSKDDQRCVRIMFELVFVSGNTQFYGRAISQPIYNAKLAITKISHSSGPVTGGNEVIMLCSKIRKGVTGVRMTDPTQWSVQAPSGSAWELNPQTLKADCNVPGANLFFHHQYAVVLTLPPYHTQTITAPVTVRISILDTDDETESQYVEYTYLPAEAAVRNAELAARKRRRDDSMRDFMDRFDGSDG

Assay [4] concerns the target T4, GST-Dm-Relish (Drosophila melanogaster, UniProt Q94527 99-473).
T4 sequence: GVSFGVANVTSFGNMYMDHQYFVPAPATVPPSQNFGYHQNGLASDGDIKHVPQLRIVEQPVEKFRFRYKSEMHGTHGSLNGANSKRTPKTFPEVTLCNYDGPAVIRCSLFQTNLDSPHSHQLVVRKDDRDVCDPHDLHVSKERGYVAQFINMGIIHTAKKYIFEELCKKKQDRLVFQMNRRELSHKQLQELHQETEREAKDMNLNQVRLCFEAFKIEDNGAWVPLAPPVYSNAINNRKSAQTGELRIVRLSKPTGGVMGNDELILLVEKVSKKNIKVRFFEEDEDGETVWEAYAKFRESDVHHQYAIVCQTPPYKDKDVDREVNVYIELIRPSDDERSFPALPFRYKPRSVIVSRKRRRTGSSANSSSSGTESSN

Assay [5] concerns the target T5, GST-Aq-NF-kB (Amphimedon queenslandica, UniProt A9Y5G7 2-389).
T5 sequence: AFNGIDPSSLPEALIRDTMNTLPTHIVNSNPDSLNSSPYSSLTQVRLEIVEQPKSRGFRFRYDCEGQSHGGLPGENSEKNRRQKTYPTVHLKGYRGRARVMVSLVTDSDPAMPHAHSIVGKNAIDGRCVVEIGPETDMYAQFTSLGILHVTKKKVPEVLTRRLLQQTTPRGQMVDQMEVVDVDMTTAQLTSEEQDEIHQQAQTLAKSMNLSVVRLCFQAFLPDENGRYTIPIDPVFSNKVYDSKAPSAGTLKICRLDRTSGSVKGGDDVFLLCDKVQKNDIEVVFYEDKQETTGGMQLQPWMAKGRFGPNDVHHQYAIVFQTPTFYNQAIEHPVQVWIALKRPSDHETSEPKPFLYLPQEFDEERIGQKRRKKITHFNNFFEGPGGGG

In the case of “CCGATTAACATCAGGGGGGGCACTGATGTTAATCGGGTCTTGATTCGCTTGACGCTGCTG”, the binding signal in assay [1] was 4.77 z-score; in assay [2], 3.1 z-score; in assay [3], 4.2 z-score; in assay [4], 4.97 z-score; in assay [5], 4.76 z-score.

Take “CCGATTAACATCAGGGGGTAATATGATGTTAATCGGGTCTTGATTCGCTTGACGCTGCTG”: the binding signal in assay [1] worked out at 4.99 z-score; in assay [2], 4.47 z-score; in assay [3], 6.77 z-score; in assay [4] it was 2.66 z-score; in assay [5], 4.45 z-score.

Turning to “CCGATTAACATCAAGCAATTCCCTGATGTTAATCGGGTCTTGATTCGCTTGACGCTGCTG”, the binding signal in assay [1] is 3.2 z-score; in assay [2], 4.28 z-score; in assay [3], 2.25 z-score; in assay [4], 1.23 z-score; in assay [5] it was 3.57 z-score.

Regarding “CCGATTAACATCAGGGAACAACCTGATGTTAATCGGGTCTTGATTCGCTTGACGCTGCTG”, the binding signal in assay [1] was 2.52 z-score; in assay [2], 2.46 z-score; in assay [3] it was 1.05 z-score; in assay [4] it was 4.7 z-score; in assay [5], 4.61 z-score.

“CCGATTAACATCACGGGAATGCCTGATGTTAATCGGGTCTTGATTCGCTTGACGCTGCTG”: the binding signal worked out at 1.93 z-score in assay [1]; 2.46 z-score in assay [2]; 1.56 z-score in assay [3]; 3.11 z-score in assay [4]; 3.8 z-score in assay [5].

“CCGATTAACATCAAGGGAATCCCTGATGTTAATCGGGTCTTGATTCGCTTGACGCTGCTG”: the binding signal came out at 6.73 z-score in assay [1]; 6.1 z-score in assay [2]; 2.83 z-score in assay [3]; 9.2 z-score in assay [4]; 6.63 z-score in assay [5].

Take “CCGATTAACATCAAGGTACCCCCTGATGTTAATCGGGTCTTGATTCGCTTGACGCTGCTG”: the binding signal in assay [1] amounted to 5.83 z-score; in assay [2] it was 2.82 z-score; in assay [3], 4.58 z-score; in assay [4], 2.84 z-score; in assay [5] it was 3.11 z-score.

In the case of “CCGATTAACATCAGGGCCCCCCCTGATGTTAATCGGGTCTTGATTCGCTTGACGCTGCTG”, the binding signal in assay [1] was 6.57 z-score; in assay [2] it was 4.21 z-score; in assay [3] it was 2.89 z-score; in assay [4], 6.49 z-score; in assay [5], 7.6 z-score.

On to “CCGATTAACATCACGGCTTTCCCTGATGTTAATCGGGTCTTGATTCGCTTGACGCTGCTG”, for which the binding signal turned out to be 2.31 z-score in assay [1]; 3.5 z-score in assay [2]; 2.32 z-score in assay [3]; 2.21 z-score in assay [4]; 3.7 z-score in assay [5].

Regarding “CCGATTAACATCAAATAAATCCCTGATGTTAATCGGGTCTTGATTCGCTTGACGCTGCTG”, the binding signal in assay [1] turned out to be 3.07 z-score; in assay [2], 4.02 z-score; in assay [3], 1.92 z-score; in assay [4] it was 5.66 z-score; in assay [5], 5.06 z-score.

On to “CCGATTAACATCACGGGGGGGACTGATGTTAATCGGGTCTTGATTCGCTTGACGCTGCTG”, for which the binding signal amounted to 5.94 z-score in assay [1]; 4.86 z-score in assay [2]; 7.62 z-score in assay [3]; 4.51 z-score in assay [4]; 5.17 z-score in assay [5].

Regarding “CCGATTAACATCACCAAAACCCCTGATGTTAATCGGGTCTTGATTCGCTTGACGCTGCTG”, the binding signal in assay [1] was determined as 4.76 z-score; in assay [2] it was 3.55 z-score; in assay [3], 1.32 z-score; in assay [4], 6.02 z-score; in assay [5], 3.55 z-score.

Regarding “CCGATTAACATCAGGGAAATTCATGATGTTAATCGGGTCTTGATTCGCTTGACGCTGCTG”, the binding signal in assay [1] is 4.54 z-score; in assay [2], 6.28 z-score; in assay [3], 4.15 z-score; in assay [4], 2.26 z-score; in assay [5] it was 5.94 z-score.

As for “CCGATTAACATCACGGGAATCCCTGATGTTAATCGGGTCTTGATTCGCTTGACGCTGCTG”, the binding signal in assay [1] was 6.64 z-score; in assay [2], 5.96 z-score; in assay [3], 3.81 z-score; in assay [4] it was 10.1 z-score; in assay [5], 7.15 z-score.

As for “CCGATTAACATCAGGGGGTGAAATGATGTTAATCGGGTCTTGATTCGCTTGACGCTGCTG”, the binding signal in assay [1] stood at 3.26 z-score; in assay [2] it was 3.42 z-score; in assay [3], 6.99 z-score; in assay [4], 3.46 z-score; in assay [5] it was 3.93 z-score.

In the case of “CCGATTAACATCAAAATCTTCCCTGATGTTAATCGGGTCTTGATTCGCTTGACGCTGCTG”, the binding signal turned out to be 5.74 z-score in assay [1]; 5.94 z-score in assay [2]; 4.16 z-score in assay [3]; 1.48 z-score in assay [4]; 5.28 z-score in assay [5].

As to “CCGATTAACATCAGGGGATCCACTGATGTTAATCGGGTCTTGATTCGCTTGACGCTGCTG”, the binding signal in assay [1] was found to be 7.41 z-score; in assay [2] it was 5.27 z-score; in assay [3], 2.76 z-score; in assay [4] it was 9.75 z-score; in assay [5], 6.81 z-score.

Consider “CCGATTAACATCAGGGAGTCCCATGATGTTAATCGGGTCTTGATTCGCTTGACGCTGCTG”, for which the binding signal in assay [1] came out at 4.64 z-score; in assay [2] it was 3.33 z-score; in assay [3] it was 1.13 z-score; in assay [4] it was 9.06 z-score; in assay [5], 4.21 z-score.

For the sequence “CCGATTAACATCAGAAGTTTCCCTGATGTTAATCGGGTCTTGATTCGCTTGACGCTGCTG”, the binding signal in assay [1] amounted to 4.01 z-score; in assay [2], 5.91 z-score; in assay [3] it was 5.14 z-score; in assay [4], 3.08 z-score; in assay [5] it was 6.09 z-score.

For the sequence “CCGATTAACATCAAAAGACCCCCTGATGTTAATCGGGTCTTGATTCGCTTGACGCTGCTG”, the binding signal in assay [1] turned out to be 6.38 z-score; in assay [2], 5.12 z-score; in assay [3] it was 3.12 z-score; in assay [4], 8.16 z-score; in assay [5], 6.25 z-score.

“CCGATTAACATCACAATACCCCCTGATGTTAATCGGGTCTTGATTCGCTTGACGCTGCTG”: the binding signal in assay [1] amounted to 7.39 z-score; in assay [2] it was 4.51 z-score; in assay [3], 4.26 z-score; in assay [4], 4.2 z-score; in assay [5], 4.87 z-score.

“CCGATTAACATCACGGATTTCCCTGATGTTAATCGGGTCTTGATTCGCTTGACGCTGCTG”: the binding signal in assay [1] is 3.73 z-score; in assay [2], 5.2 z-score; in assay [3] it was 3.28 z-score; in assay [4] it was 5.3 z-score; in assay [5], 5.69 z-score.

In the case of “CCGATTAACATCAAATAGCCCCCTGATGTTAATCGGGTCTTGATTCGCTTGACGCTGCTG”, the binding signal in assay [1] worked out at 5.01 z-score; in assay [2] it was 4.8 z-score; in assay [3] it was 2.9 z-score; in assay [4] it was 4.26 z-score; in assay [5], 5.62 z-score.

Take “CCGATTAACATCAGGGAAATAACTGATGTTAATCGGGTCTTGATTCGCTTGACGCTGCTG”: the binding signal was 2.57 z-score in assay [1]; 4.77 z-score in assay [2]; 3.96 z-score in assay [3]; 4.51 z-score in assay [4]; 6.11 z-score in assay [5].

Take “CCGATTAACATCAGGAGTCCCCATGATGTTAATCGGGTCTTGATTCGCTTGACGCTGCTG”: the binding signal in assay [1] was found to be 6.21 z-score; in assay [2], 4.39 z-score; in assay [3], 2.23 z-score; in assay [4] it was 7.3 z-score; in assay [5], 4.27 z-score.
